Consider 16 compounds from PubChem BioAssay (EPA / NIEHS).

Experiment [1] concerns the target human RAR-related Orphan Receptor gamma (RORg), RORC (gene 6097) (UniProt P51449). Briefly: ATG_RORg_TRANS: Attagene TRANS-FACTORIAL HepG2 Assay for human RAR-related Orphan Receptor gamma (RORg) (AID 2283011; active means hit-call score of the fitted dose curve at least 0.9, where 1 is the maximum). In short, it runs like this:
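Transient MRTU transfection of HepG2 (TRANS format, exogenous NR-Gal4 chimera). 24 h dosing. Total RNA → oligo(dT) RT → PCR → 6-FAM labelling → HpaI cut → CE. Gain vs DMSO.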

Experiment [2] addresses Retinoic acid receptor RXR-alpha (Homo sapiens) (UniProt P19793). Put plainly: ATG_RXRa_TRANS: Attagene TRANS-FACTORIAL HepG2 Assay for human Retinoid X Receptor alpha (RXRa) (AID 2283012; active means hit-call score of the fitted dose curve at least 0.9, where 1 is the maximum). In short, it runs like this: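 Read-out: fluorescent reporter-transcript fragments quantified by capillary electrophoresis after RT-PCR. Transiently transfected HepG2 cells carrying GAL4-UAS reporters and NR-GAL4 chimeras were exposed to chemical for 24 h; activity scored as increase over DMSO.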

Experiment [3] deals with human Thyroid Receptor alpha (THRa1), THRA (gene 7067) (UniProt P10827). Briefly: ATG_THRa1_TRANS: Attagene TRANS-FACTORIAL HepG2 Assay for human Thyroid Receptor alpha (THRa1) (AID 2283014; active means hit-call score of the fitted dose curve at least 0.9, where 1 is the maximum). In short, it runs like this: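 Transient HepG2 transfection, NR-Gal4 chimera driving GAL4-UAS reporters; 24 h compound exposure; total RNA, oligo(dT) RT, PCR, fluorescent primer extension, capillary electrophoresis. Upward direction vs DMSO control.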
human Thyroid Receptor alpha (THRa1), THRA (gene 7067), sequence (P10827 whole entry, looked up, the tested form may be a part): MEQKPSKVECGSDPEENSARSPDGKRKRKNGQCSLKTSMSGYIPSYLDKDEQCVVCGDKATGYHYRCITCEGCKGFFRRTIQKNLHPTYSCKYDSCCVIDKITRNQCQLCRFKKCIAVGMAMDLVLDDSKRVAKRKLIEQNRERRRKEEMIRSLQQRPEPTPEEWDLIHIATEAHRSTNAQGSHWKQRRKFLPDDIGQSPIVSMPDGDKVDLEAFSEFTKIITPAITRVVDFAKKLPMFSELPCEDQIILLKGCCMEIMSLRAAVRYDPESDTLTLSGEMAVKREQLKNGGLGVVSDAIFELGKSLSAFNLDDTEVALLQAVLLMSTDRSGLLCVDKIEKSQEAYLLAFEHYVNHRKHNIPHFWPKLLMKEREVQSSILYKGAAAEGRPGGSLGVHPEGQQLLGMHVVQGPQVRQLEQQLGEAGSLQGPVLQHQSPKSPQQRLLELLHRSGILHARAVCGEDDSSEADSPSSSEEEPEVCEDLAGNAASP

Experiment [4] has as its target human Vitamin D Receptor (VDR), VDR (gene 7421) (UniProt P11473). Briefly: ATG_VDR_TRANS: Attagene TRANS-FACTORIAL HepG2 Assay for human Vitamin D Receptor (VDR) (AID 2283022; active means hit-call score of the fitted dose curve at least 0.9, where 1 is the maximum). In short, it runs like this:
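RT-PCR/capillary electrophoresis read-out of reporter mRNA induction in transiently transfected HepG2; 24 h dosing; chimeric NR-Gal4 (TRANS format); gain-of-signal fit against DMSO baseline.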

Experiment [5] deals with human Retinoid X Receptor beta (RXRb), RXRB (gene 6257) (UniProt P28702). Put plainly: ATG_RXRb_TRANS: Attagene TRANS-FACTORIAL HepG2 Assay for human Retinoid X Receptor beta (RXRb) (AID 2283013; active means hit-call score of the fitted dose curve at least 0.9, where 1 is the maximum). In short, it runs like this: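 Read-out: reporter mRNA induction via RT-PCR plus capillary electrophoresis fluorescence, analysed as signal increase relative to DMSO. Cells were human HepG2, transiently transfected with GAL4-UAS reporter constructs and chimeric receptor-Gal4 fusions, dosed for 24 h.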
human Retinoid X Receptor beta (RXRb), RXRB (gene 6257), sequence (P28702 whole entry, looked up, the tested form may be a part): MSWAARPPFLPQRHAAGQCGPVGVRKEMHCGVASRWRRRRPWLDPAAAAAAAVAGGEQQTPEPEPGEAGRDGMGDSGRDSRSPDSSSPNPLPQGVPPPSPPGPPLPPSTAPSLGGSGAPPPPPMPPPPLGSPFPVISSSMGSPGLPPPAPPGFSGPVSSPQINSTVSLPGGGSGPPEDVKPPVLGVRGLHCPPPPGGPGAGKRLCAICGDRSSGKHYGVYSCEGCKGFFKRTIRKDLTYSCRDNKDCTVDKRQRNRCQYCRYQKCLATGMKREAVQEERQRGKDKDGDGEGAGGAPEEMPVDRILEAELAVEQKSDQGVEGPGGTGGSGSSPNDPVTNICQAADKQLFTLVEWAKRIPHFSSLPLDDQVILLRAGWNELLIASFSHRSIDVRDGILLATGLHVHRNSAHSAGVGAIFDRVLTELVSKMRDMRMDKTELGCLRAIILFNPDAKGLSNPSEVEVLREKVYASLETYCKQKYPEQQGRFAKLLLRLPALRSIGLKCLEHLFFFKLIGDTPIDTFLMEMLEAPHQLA

Read-out in experiment [6]: E-selectin (Homo sapiens) (UniProt P16581)
Put plainly: BSK_3C_Eselectin: BioMAP Diversity Plus: 3C Assay for Eselectin Biomarker Activity (AID 2283015).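 On outcome: cell surface E-selectin protein quantified by ELISA 24 h after dosing.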 As to conditions: primary human endothelial cells (HUVEC); actives raise or lower the signal. In short, it runs like this:
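HUVEC, 3C stimulation; compound exposure 24 h; E-selectin by ELISA; gain- or loss-of-signal fitted bidirectionally vs DMSO baseline.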

Read-out in experiment [7]: Interleukin-1 alpha (IL1a), IL1A (gene 3552)
Briefly: BSK_BE3C_IL1a: BioMAP Diversity Plus: BE3C Assay for Interleukin-1 alpha (IL1a) Biomarker Activity (AID 2283016). The conditions noted are these: primary human bronchial epithelial cells; actives raise or lower the signal. In short, it runs like this: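 ELISA read-out of IL-1a from human lung bronchial epithelial primary cells, 24 h post-dose. Gain or loss of signal fitted relative to DMSO negative control.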

Read-out in experiment [8]: Monocyte Chemoattractant Protein-1 (MCP1), CCL2 (gene 6347)
Put plainly: BSK_3C_MCP1: BioMAP Diversity Plus: 3C Assay for Monocyte Chemoattractant Protein-1 (MCP1) Biomarker Activity (AID 2283017). The conditions noted are these: primary human endothelial cells (HUVEC); actives raise or lower the signal. In short, it runs like this: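 HUVEC, 3C system; 24 h chemical exposure; MCP-1 by ELISA; bidirectional curve fit vs DMSO baseline.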

Read-out in experiment [9]: Monocyte Chemoattractant Protein-1 (MCP1), CCL2 (gene 6347)
Briefly: BSK_4H_MCP1: BioMAP Diversity Plus: 4H Assay for Monocyte Chemoattractant Protein-1 (MCP1) Biomarker Activity (AID 2283018). As to conditions: primary human endothelial cells (HUVEC); actives raise or lower the signal. In short, it runs like this: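 HUVEC primary cells, 24 h post-dose, MCP-1 by ELISA. Gain or loss of signal fitted bidirectionally vs DMSO baseline. Cytotoxicity: SRB stain (0.1% after 10% TCA fixation), read 560 nm, parallel cultures.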

Read-out in experiment [10]: Human Leukocyte Antigen - DR isotype (HLADR), HLA-DRA (gene 3122)
Put plainly: BSK_3C_HLADR: BioMAP Diversity Plus: 3C Assay for Human Leukocyte Antigen - DR isotype (HLADR) Biomarker Activity (AID 2283019).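 On outcome: ELISA of cell-surface HLA-DR on HUVEC 24 h after dosing.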 As to conditions: primary human endothelial cells (HUVEC); actives raise or lower the signal. In short, it runs like this: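 HUVEC, 3C stimulation, 24 h post-dose; HLA-DR by ELISA; bidirectional curve fit vs DMSO baseline; gain or loss of signal scored.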

Read-out in experiment [11]: Interleukin-8 (IL8), CXCL8 (gene 3576)
Briefly: BSK_3C_IL8: BioMAP Diversity Plus: 3C Assay for Interleukin-8 (IL8) Biomarker Activity (AID 2283020). As to conditions: primary human endothelial cells (HUVEC); actives raise or lower the signal. In short, it runs like this:
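HUVEC, 3C stimulation; 24 h compound exposure; IL-8 read by ELISA; gain or loss of signal fitted relative to DMSO control.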

Read-out in experiment [12]: Monokine induced gamma interferon (MIG), CXCL9 (gene 4283)
Briefly: BSK_3C_MIG: BioMAP Diversity Plus: 3C Assay for Monokine induced gamma interferon (MIG) Biomarker Activity (AID 2283021).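 On AC50: MIG protein level measured by immunoassay in the treated endothelial cultures.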 As to conditions: primary human endothelial cells (HUVEC); actives raise or lower the signal. In short, it runs like this:
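HUVEC, 3C system; 24 h chemical exposure; MIG by ELISA; bidirectional fit vs DMSO baseline.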

A short description of experiment [13]: BSK_3C_SRB: Viability Assessment in the BioMAP Diversity Plus: 3C Assay (AID 2283023).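 Further: cells read 24 h after compound dosing; fitted both ways against DMSO so a hit may be signal rise or drop.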 The conditions noted are these: primary human endothelial cells (HUVEC). In short, it runs like this:
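HUVEC, 24 h post-dose; 10% TCA fix, 0.1% SRB stain, A560 nm. Bidirectional curve fit vs DMSO negative control.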

Read-out in experiment [14]: Matrix Metallopeptidase 1 (MMP1), MMP1 (gene 4312)
Put plainly: BSK_BE3C_MMP1: BioMAP Diversity Plus: BE3C Assay for Matrix Metallopeptidase 1 (MMP1) Biomarker Activity (AID 2283024). As to conditions: primary human bronchial epithelial cells; actives raise or lower the signal. In short, it runs like this: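 ELISA read-out of MMP1 in human lung bronchial epithelial primary cultures, 24 h post-dose; bidirectional curve fit vs DMSO baseline, gain or loss of signal scored.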

Read-out in experiment [15]: Pselectin, SELP (gene 6403)
Put plainly: BSK_4H_Pselectin: BioMAP Diversity Plus: 4H Assay for Pselectin Biomarker Activity (AID 2283026). The conditions noted are these: primary human endothelial cells (HUVEC); actives raise or lower the signal. In short, it runs like this: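 HUVEC, 24 h chemical exposure; P-selectin read by ELISA. Bidirectional curve fit vs DMSO baseline; gain or loss of signal scored.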

A short description of experiment [16]: BSK_4H_SRB: Viability Assessment in the BioMAP Diversity Plus: 4H Assay (AID 2283027).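 Further: cells exposed to compound for 24 h before staining.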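 On AC50: curves fitted both ways versus DMSO so AC50 may be loss or gain.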 The conditions noted are these: primary human endothelial cells (HUVEC). In short, it runs like this: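 HUVEC, 24 h post-dose; 10% TCA fix, 0.1% SRB stain, A560 nm. Total protein = overt cytotoxicity, parallel to biomarker read. Bidirectional fit vs DMSO baseline.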
Experiment [17] in a line: BSK_BE3C_SRB: Viability Assessment in the BioMAP Diversity Plus: BE3C Assay (AID 2283028). As to conditions: primary human bronchial epithelial cells. In short, it runs like this:
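Primary human bronchial epithelium; chemical dosing, 24 h; 10% TCA fix, 0.1% SRB stain, A560; bidirectional fit vs DMSO baseline.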

Read-out in experiment [18]: Thrombomodulin, THBD (gene 7056)
Put plainly: BSK_3C_Thrombomodulin: BioMAP Diversity Plus: 3C Assay for Thrombomodulin Biomarker Activity (AID 2283029). As to conditions: primary human endothelial cells (HUVEC); actives raise or lower the signal. In short, it runs like this:
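HUVEC, 3C conditions; compound 24 h; thrombomodulin by ELISA; bidirectional curve fit vs DMSO baseline; parallel SRB total-protein staining for cytotoxicity.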

Read-out in experiment [19]: Urokinase-type plasminogen activator receptor (uPAR), PLAUR (gene 5329)
Put plainly: BSK_4H_uPAR: BioMAP Diversity Plus: 4H Assay for Urokinase-type plasminogen activator receptor (uPAR) Biomarker Activity (AID 2283030). As to conditions: primary human endothelial cells (HUVEC); actives raise or lower the signal. In short, it runs like this: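 HUVEC, 24 h post-dose; uPAR by ELISA; bidirectional fit vs DMSO baseline.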

Results filed as inconclusive are left out. Where a structure was tested more than once in an assay, its records may differ in their call. Activity calls are given as the source filed them. How the source made its calls, unless noted: active means hit-call score of the fitted dose curve at least 0.9, where 1 is the maximum; inactive means score below 0.9.

human Vitamin D Receptor (VDR), VDR (gene 7421), sequence (P11473 whole entry, looked up, the tested form may be a part): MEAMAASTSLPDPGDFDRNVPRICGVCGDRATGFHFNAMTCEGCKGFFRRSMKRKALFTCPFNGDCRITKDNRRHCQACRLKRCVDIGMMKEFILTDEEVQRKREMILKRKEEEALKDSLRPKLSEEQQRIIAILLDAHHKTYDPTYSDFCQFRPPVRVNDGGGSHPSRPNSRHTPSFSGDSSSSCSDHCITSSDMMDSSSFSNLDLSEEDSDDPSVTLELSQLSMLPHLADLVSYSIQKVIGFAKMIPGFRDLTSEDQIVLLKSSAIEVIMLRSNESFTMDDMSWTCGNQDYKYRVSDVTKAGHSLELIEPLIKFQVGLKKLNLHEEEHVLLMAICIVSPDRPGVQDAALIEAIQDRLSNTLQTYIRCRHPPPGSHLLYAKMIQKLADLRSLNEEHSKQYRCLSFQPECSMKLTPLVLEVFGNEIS
Retinoic acid receptor RXR-alpha (Homo sapiens), sequence (P19793 whole entry, looked up, the tested form may be a part): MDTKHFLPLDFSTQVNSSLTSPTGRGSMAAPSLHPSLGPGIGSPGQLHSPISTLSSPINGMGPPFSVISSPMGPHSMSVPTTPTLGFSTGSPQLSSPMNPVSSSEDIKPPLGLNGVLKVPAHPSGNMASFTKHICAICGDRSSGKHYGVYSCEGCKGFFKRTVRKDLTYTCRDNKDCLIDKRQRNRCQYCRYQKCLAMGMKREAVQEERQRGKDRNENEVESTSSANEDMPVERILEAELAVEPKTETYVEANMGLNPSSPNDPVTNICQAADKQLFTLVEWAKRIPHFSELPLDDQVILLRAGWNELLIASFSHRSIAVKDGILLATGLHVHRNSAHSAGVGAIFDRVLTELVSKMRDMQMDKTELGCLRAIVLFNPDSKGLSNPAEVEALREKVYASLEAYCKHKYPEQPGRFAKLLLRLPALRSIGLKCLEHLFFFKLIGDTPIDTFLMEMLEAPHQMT
E-selectin (Homo sapiens), sequence (P16581 whole entry, looked up): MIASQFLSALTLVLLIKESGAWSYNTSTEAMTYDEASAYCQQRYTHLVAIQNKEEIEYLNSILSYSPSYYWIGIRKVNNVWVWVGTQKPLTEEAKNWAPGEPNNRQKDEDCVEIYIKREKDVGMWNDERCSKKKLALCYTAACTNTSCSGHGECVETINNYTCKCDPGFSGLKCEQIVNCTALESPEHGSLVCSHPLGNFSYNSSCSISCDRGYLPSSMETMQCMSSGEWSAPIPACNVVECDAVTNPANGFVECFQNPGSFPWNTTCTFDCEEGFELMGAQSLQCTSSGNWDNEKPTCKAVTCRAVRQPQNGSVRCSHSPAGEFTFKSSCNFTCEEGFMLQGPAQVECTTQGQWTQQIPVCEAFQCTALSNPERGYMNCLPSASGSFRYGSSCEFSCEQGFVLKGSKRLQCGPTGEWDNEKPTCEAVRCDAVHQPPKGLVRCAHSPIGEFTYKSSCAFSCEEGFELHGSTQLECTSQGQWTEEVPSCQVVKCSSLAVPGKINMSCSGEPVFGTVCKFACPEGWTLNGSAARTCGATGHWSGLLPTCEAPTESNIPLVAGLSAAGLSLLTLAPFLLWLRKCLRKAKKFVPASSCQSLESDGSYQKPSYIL
human RAR-related Orphan Receptor gamma (RORg), RORC (gene 6097), sequence (P51449 whole entry, looked up, the tested form may be a part): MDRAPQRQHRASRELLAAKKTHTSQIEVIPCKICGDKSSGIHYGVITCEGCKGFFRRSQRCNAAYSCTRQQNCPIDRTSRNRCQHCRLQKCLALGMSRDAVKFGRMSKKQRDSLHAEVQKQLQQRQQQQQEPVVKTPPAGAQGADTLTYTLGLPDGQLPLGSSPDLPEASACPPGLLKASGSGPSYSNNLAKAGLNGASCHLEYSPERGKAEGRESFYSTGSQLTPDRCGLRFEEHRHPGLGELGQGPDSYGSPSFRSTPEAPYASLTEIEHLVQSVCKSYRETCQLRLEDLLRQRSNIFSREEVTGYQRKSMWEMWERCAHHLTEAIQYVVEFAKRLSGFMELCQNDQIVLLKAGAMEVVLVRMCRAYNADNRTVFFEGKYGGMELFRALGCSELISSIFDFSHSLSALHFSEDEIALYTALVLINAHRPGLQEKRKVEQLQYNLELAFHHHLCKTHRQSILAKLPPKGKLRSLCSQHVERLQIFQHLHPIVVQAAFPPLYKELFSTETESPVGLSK

On to `CN(C)C(C)(C)CO`, for which the compound was called inactive in [1], in experiment [2], in experiment [3] and in [4].

In the case of `O=C=NCc1cccc(CN=C=O)c1`, the call in experiment [2], in experiment [5], in experiment [3], in experiment [6], in experiment [7] and in experiment [8] was inactive. The result in experiment [9], in experiment [10], in experiment [11], in experiment [12], in experiment [13] and in experiment [14] was inactive. Besides, the outcome in [15], in experiment [16], in [17], in [18] and in experiment [19] was inactive.

Broadly, the AC50 is the concentration giving half of the maximal activity seen. Take `Cc1ccc(S(=O)(=O)C(I)I)cc1`: the outcome in [2], in experiment [5] and in experiment [3] was inactive. The AC50 in experiment [6] is 3.08 µM (active); in experiment [7], 5.63 µM (active); in [8], 2.58 µM (active); in experiment [9] it was 1.43 µM (active); in experiment [10], 1.15 µM (active); in experiment [11] it was 4.26 µM (active). The AC50 is 3.75 µM (active) in [12]; 5.27 µM (active) in experiment [13]; 11.4 µM (active) in experiment [14]; 1.87 µM (active) in experiment [15]; 1.98 µM (active) in [16]; 4.78 µM (active) in experiment [18]. For the same compound, the AC50 in experiment [19] was 2.2 µM (active).

Regarding `O=C(c1ccccc1)c1ccc(Cl)cc1`, the result in experiment [2], in [3] and in experiment [4] was inactive. In addition, the AC50 in experiment [5] was 68.7 µM (active).

Consider `CCCCCCCCCc1ccc(OCCO)cc1`, for which the result in experiment [2], in [5], in experiment [3] and in experiment [4] was inactive.

Regarding `CCN(CC)c1ccc(C=O)c(O)c1`, the compound was called inactive in experiment [1], in experiment [5], in [6], in [7], in [8] and in [9]. Besides, the result in experiment [11], in experiment [4], in experiment [13], in experiment [14], in experiment [15] and in experiment [16] was inactive. Besides, the result in experiment [17], in [18] and in experiment [19] was inactive. Besides, in experiment [10], the AC50 is 32.9 µM (active).

As to `OCCCCl`, the result in experiment [2], in experiment [5], in [3] and in experiment [4] was inactive.

As for `CCOC(=O)CC(=O)C(F)(F)C(F)(F)F`, the result in [2], in experiment [6], in experiment [7], in experiment [8], in experiment [9] and in experiment [10] was inactive. Also, the result in experiment [11], in experiment [12], in experiment [4], in experiment [13], in experiment [14] and in experiment [15] was inactive. The result in experiment [16], in experiment [18] and in experiment [19] was inactive. The AC50 in experiment [19] is 15.1 µM (active).

`OCC1CCCO1` (stereo unspecified): the compound was called inactive in experiment [5] and in experiment [4].

In the case of `NC(O)(C(F)(F)F)C(F)(F)F`, the compound was classed as inactive in experiment [3], in [6], in experiment [7], in [8], in experiment [9] and in experiment [10]. For the same compound, the outcome in [11], in experiment [4], in [13], in [14], in experiment [15] and in experiment [16] was inactive. For the same compound, the outcome in [18] and in experiment [19] was inactive.

On to `c1ccc(C[P+](c2ccccc2)(c2ccccc2)c2ccccc2)cc1`, for which the result in experiment [2] and in [4] was inactive. Further, in experiment [3], the AC50 is 18.6 µM (active).

For the compound `CC(C)Nc1ccc(NC(C)C)c2c1C(=O)c1ccccc1C2=O`, the compound was classed as inactive in experiment [2], in [5], in experiment [3] and in experiment [4].

Take `CCC(Cc1c(I)cc(I)c(N)c1I)C(=O)O` (stereo unspecified): the compound was classed as inactive in experiment [3] and in experiment [4].

Take `CCOC(C=C(C)CCC=C(C)C)OCC`: the result in [2], in experiment [5], in experiment [14] and in experiment [17] was inactive. In addition, the AC50 in [6] is 32.8 µM (active); in experiment [7] it was 3.97 µM (active); in experiment [8], 32.1 µM (active); in experiment [9], 30.4 µM (active); in [10], 35.4 µM (active); in experiment [11] it was 29.8 µM (active). Further, the AC50 was 31.2 µM (active) in [13]; 30.2 µM (active) in [15]; 31 µM (active) in [16]; 3.97 µM (active) in experiment [18]; 35.2 µM (active) in [19].

In the case of `Oc1ccc(C2(c3ccc(O)c(C4CCCCC4)c3)CCCCC2)cc1C1CCCCC1`, the outcome in experiment [3] was inactive.

With `Oc1ccc2c(c1)CCC2`, the compound was classed as inactive in experiment [2], in experiment [5], in experiment [3] and in experiment [4].
